Experimental data taken from PubChem BioAssay (NCATS).
Records with an inconclusive call do not appear. Active and inactive are the calls of the source. Calls come from the whole dose curve; as a rule, active = well fitted cell-killing curve with a large enough effect; inconclusive = small, poorly fitted or top-dose-only effect; inactive = flat fitted curve, though single readings scatter.

Experiment: qHTS of pediatric cancer cell lines to identify multiple opportunities for drug repurposing: Primary screen for control Hh wild type fibroblast cells (AID 1347106); note: nearly all actives have a fitted effect of over 55% in size;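 for activity change, negative = cytotoxic: a drop in luminescence marks cytotoxicity and a rise apparent proliferation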
Conditions: Hh wild-type fibroblast viability, CellTiter-Glo luminescence, 48 h; series mostly up to 46 µM; activity change, negative = cytotoxic: at the top concentration
Method in brief: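 Viability after 48 h compound treatment at 37C, 500-1,000 cells/well, read as ATP luminescence with CellTiter-Glo. Primary screens used 11-point (MIPE, 0.78 nM-46 µM) or 8-point (NPC, 0.59 nM-46 µM) final concentrations; follow-up screens used 11-point dilutions.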
% is set by controls: 0 for no effect and ±100 for the full control effect; potency is the fitted concentration of half-maximal effect.

Row | SMILES | Potency | activity change, negative = cytotoxic
1 | CC(C)=CCCC(C)=CCCC(C)=CCSc1ccccc1C(=O)O | 8.33 µM (active) | 
2 | Cn1cc(-c2ccncc2)c(-c2ccc(OCc3ccc4ccccc4n3)cc2)n1 |  | 16.7% (inactive)
3 | COc1cc2c(Oc3ccc4[nH]c(C)cc4c3F)ncnc2cc1OCCCN1CCCC1 | 26.4 µM (active) | 
4 | O=C(Nc1nc2cccc(-c3ccc(CN4CCS(=O)(=O)CC4)cc3)n2n1)C1CC1 |  | -5.11% (inactive)
5 | CCN1CCN(CC(=O)Nc2ccc(-c3cccc4c(=O)cc(N5CCOCC5)oc34)c3sc4ccccc4c23)CC1 |  | -6.19% (inactive)
6 | Cc1cccc(C=NNc2cc(N3CCOCC3)nc(OCCc3ccccn3)n2)c1 |  | 14% (inactive)
7 | NC1(Cc2ccc(Cl)cc2)CCN(c2ncnc3[nH]ccc23)CC1 |  | -11.6% (inactive)
8 | Nc1nccc(Oc2ccc(NC(=O)c3c[nH]cc(-c4ccc(F)cc4)c3=O)cc2F)c1Cl |  | -1.93% (inactive)
9 | CC(=O)c1c(C)c2cnc(Nc3ccc(N4CCNCC4)cn3)nc2n(C2CCCC2)c1=O |  | -5.09% (inactive)
10 | COC(=O)C1=C(C)NC(C)=C(C(=O)OCCN2CCN(C(c3ccccc3)c3ccccc3)CC2)C1c1cccc([N+](=O)[O-])c1 (centres undefined) |  | 11.2% (inactive)
11 | CC1(O)CC(c2nc(-c3ccc4ccc(-c5ccccc5)nc4c3)c3c(N)nccn23)C1 (centres undefined) |  | -3.04% (inactive)
12 | C=CC(=O)Nc1cccc(Oc2nc(Nc3ccc(N4CCN(C)CC4)cc3OC)ncc2Cl)c1 |  | -23.5% (inactive)
13 | CN(C1CCc2c(c3ccccc3n2CC(=O)O)C1)S(=O)(=O)c1ccc(F)cc1 (centres undefined) |  | 12.1% (inactive)
14 | Cc1cc(Nc2ncnc3ccc(-c4ccc(CNCCS(C)(=O)=O)o4)cc23)ccc1Oc1ccn2ncnc2c1 |  | -11.4% (inactive)
15 | O=C(O)C1(Cc2cccc(Nc3nccs3)n2)CCC(Oc2cccc(Cl)c2F)CC1 (centres undefined) |  | 9.15% (inactive)
16 | O=C(O)c1ccc2cc(-c3ccc(O)c(C45CC6CC(CC(C6)C4)C5)c3)ccc2c1 |  | 7.22% (inactive)
17 | Cc1cc(CN2CCN(c3c(Br)cnc4nc(-c5ccc(N6CCN(C)CC6)cc5)[nH]c34)CC2)no1 |  | -8.57% (inactive)
18 | Nc1cccc(-c2cc3c(Oc4cccc(O)c4)ncnc3[nH]2)c1 |  | -13.6% (inactive)
19 | COc1cccc(-c2ccc(NC(=O)C3=C(C(=O)O)CCC3)c(F)c2)c1 |  | 0.363% (inactive)
